Measured values as given in PubChem BioAssay (Tox21).
Results filed as inconclusive are left out. Calls of active or inactive are those of the source. Unless noted, the call rests on the fitted dose curve.

Assays:
[1] = Nuclear factor erythroid 2-related factor 2/antioxidant responsive element (Nrf2/ARE) small molecule agonists: qHTS cell viability counter screen in human keratinocytes (AID 1919968; active means well fitted curve in the direction sought with a large enough effect in the repeat runs; an effect the other way counts as inactive or inconclusive; further: nearly all actives have a fitted effect of over 55% in size)
Procedure, shortened: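 In human HaCaT keratinocytes stably expressing an ARE-driven luciferase, compound exposure lasted 23 h at 37 C under 5% CO2. Viable cells are quantified with a protease-based fluorogenic reagent (CellTiter-Fluor) read 1 h after addition.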

[2] = Nuclear factor erythroid 2-related factor 2/antioxidant responsive element (Nrf2/ARE) small molecule agonists: luciferase reporter gene qHTS assay in human keratinocytes (AID 1919969); further: nearly all actives have a fitted effect of over 35% in size; further: potency means the concentration at half of the fitted maximal effect
[3] = biological target: Gonadotropin-releasing hormone receptor (Homo sapiens) (UniProt P30968); test: Human gonadotropin-releasing hormone receptor (GnRHR) small molecule agonists, calcium flux assay in GnRHR-HEK293 cells (AID 1920063); further: nearly all actives have a fitted effect of over 35% in size
Sequence of Gonadotropin-releasing hormone receptor (Homo sapiens) (P30968 whole entry, looked up): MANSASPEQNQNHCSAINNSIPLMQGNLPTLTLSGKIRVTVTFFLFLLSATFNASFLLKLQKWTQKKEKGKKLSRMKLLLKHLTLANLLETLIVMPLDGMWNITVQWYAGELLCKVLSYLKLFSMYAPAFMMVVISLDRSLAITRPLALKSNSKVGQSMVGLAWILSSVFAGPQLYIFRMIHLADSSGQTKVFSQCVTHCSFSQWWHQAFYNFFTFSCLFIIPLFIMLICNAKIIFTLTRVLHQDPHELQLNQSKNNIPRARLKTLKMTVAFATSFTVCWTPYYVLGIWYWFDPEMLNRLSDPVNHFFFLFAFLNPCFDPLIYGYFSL
Procedure, shortened: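 Intracellular calcium rise is the read-out: engineered human GnRHR HEK293 cells, dye-loaded, are exposed to DMSO-dissolved compounds and fluorescence at Ex/Em 480/540 is tracked for 3 min.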

[4] = biological target: KiSS-1 receptor (Homo sapiens) (UniProt Q969F8); test: Human kisspeptin (KISS1R) small molecule agonists, calcium flux assay in KISS1R-HEK293 cells (AID 1920064; active means well fitted curve in the direction sought with a large enough effect in the repeat runs; an effect the other way counts as inactive or inconclusive)
Sequence of KiSS-1 receptor (Homo sapiens) (Q969F8 whole entry, looked up): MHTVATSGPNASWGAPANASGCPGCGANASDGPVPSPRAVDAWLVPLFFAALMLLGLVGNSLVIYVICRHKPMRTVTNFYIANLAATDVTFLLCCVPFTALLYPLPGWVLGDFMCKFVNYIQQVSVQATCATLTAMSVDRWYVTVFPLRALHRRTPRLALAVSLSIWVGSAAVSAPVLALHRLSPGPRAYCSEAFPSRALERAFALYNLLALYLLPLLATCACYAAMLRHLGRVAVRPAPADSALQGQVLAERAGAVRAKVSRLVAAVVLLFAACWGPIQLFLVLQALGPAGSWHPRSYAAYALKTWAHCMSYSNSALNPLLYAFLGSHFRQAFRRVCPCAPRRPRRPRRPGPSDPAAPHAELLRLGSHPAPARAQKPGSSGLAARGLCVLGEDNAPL
Procedure, shortened: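 Concentration-response testing used 15 concentrations in triplicate on human KISS1R-expressing HEK293 cells. Calcium-dependent fluorescence (Ex/Em 480/540) was followed kinetically for 3 min after compound transfer.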

[5] = G protein-coupled receptor (GPCR) small molecule agonists, calcium flux assay: HEK293 wild type cell line counter screen (AID 1920065)
Procedure, shortened: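 Fluorescence intensity signals activation. After overnight (18 h) culture and a 1 h calcium dye load at 37 C, compounds are added by pin tool and the plate read at 480/540 nm for 3 min in 1 s steps.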

[6] = p53 small molecule agonists, cell-based qHTS assay with human liver microsomes (AID 1963577)
Procedure, shortened: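 p53RE-bla cells, 4,000/well, compound added after 5 h, with human liver microsomes 0.5 mg/mL and NADPH 0.5 mg/mL final; 16 h at 37 C, then LiveBLAzer 2 h RT, fluorescence.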

[7] = p53 small molecule agonists, cell-based qHTS assay with rat liver microsomes (AID 1963578)
Procedure, shortened: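 p53RE-bla cells, 4,000/well, pre-incubated 5 h, then given compounds plus rat liver microsomes (0.5 mg/mL final) and NADPH (0.5 mg/mL final). Incubation 16 h at 37 C; beta-lactamase reporter read by LiveBLAzer fluorescence after 2 h at room temperature.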

[8] = p53 small molecule agonists, cell-based qHTS assay with human liver microsomes: qHTS cell viability counter screen (AID 1963579); further: nearly all actives have a fitted effect of over 45% in size
Procedure, shortened: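 p53RE-bla cells, 4,000/well, dosed 5 hours after plating, with human liver microsomes (0.5 mg/mL final) plus NADPH (0.5 mg/mL final), 16 hours at 37 C. Viability read as CellTiter-Glo luminescence after 30 min at room temperature.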

[9] = p53 small molecule agonists, cell-based qHTS assay with rat liver microsomes: qHTS cell viability counter screen (AID 1963580); further: nearly all actives have a fitted effect of over 45% in size
Procedure, shortened: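 Cytotoxicity counter screen: intracellular ATP measured by CellTiter-Glo luminescence in the same wells as the beta-lactamase reporter read, on HCT-116 p53RE-bla cells exposed 16 h at 37 C to compounds with rat liver microsomes and NADPH, each 0.5 mg/mL final.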

[10] = p53 small molecule agonists, cell-based qHTS assay: qHTS cell viability counter screen (AID 1963581); further: nearly all actives have a fitted effect of over 45% in size
Procedure, shortened: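 Luminescence from CellTiter-Glo, reflecting ATP content, serves as the cytotoxicity measure; it is taken after the 2 h reporter substrate step in HCT-116 p53RE-bla cells dosed for 16 h at 37 C.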

[11] = p53 small molecule agonists, cell-based qHTS assay (AID 1963582; active means well fitted activation curve with a large enough effect in the signal ratio in the repeat runs, not every such curve was filed as active; the % refers to the signal ratio)
Procedure, shortened: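 After plating, p53RE-bla cells sat 5 h in the incubator; compounds or DMSO vehicle were pinned in; a 16 h incubation at 37 C followed; FRET substrate was added and, 2 h later at RT, fluorescence was measured.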

[12] = cAMP Responsive Elements (CRE) small molecule agonists, cell-based qHTS assay (AID 1963590)
Procedure, shortened: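 Compound exposure lasted 3 h at 37 C/5% CO2 in CRE-bla HEK 293T cells grown in assay medium with 10% dialyzed FBS and 25 mM HEPES. Reporter signal came from LiveBLAzer B/G FRET substrate, 2 h, room temperature.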

[13] = cAMP Responsive Elements (CRE) small molecule antagonists, cell-based qHTS assay (AID 1963591; active means well fitted inhibition curve with a large enough effect in the signal ratio in the repeat runs, not every such curve was filed as active; the % refers to the signal ratio)
Procedure, shortened: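 Stimulation used NKH477 at a final 0.25 uM for 3 h in compound-treated CRE-bla HEK293T cells, seeded 18 h beforehand. Reporter activity was measured with LiveBLAzer B/G FRET substrate after 2 h at room temperature.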

[14] = biological target: Beta-2 adrenergic receptor (Homo sapiens) (UniProt P07550); test: Adrenergic beta2 receptor (ADRB2) small molecule antagonists, cell-based qHTS assay (AID 1963592); further: series mostly up to about 92 µM; nearly all actives have a fitted effect of over 50% in size
Sequence of Beta-2 adrenergic receptor (Homo sapiens) (P07550 whole entry, looked up): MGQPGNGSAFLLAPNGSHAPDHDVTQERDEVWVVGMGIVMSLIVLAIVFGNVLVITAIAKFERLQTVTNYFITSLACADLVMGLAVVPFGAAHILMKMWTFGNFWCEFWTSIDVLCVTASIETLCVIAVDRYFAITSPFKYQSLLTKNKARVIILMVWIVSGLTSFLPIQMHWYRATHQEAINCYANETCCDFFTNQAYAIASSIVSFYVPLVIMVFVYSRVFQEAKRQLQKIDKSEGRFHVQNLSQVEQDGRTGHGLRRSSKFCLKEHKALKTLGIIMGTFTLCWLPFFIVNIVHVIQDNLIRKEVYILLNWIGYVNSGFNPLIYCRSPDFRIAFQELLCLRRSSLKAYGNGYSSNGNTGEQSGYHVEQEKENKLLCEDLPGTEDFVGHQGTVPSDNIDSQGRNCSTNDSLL
Procedure, shortened: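 Assay format: CHO-ADRB2 cells, 18-20hr seeding at 37C/5% CO2, then compound plus 1nM isoproterenol agonist mix for 0.5hr RT. Homogeneous time-resolved fluorescence cAMP detection after 1hr, expressed as 665/615 nm ratio.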

[15] = biological target: D(2) dopamine receptor (Homo sapiens) (UniProt P14416); test: Dopamine D2 receptor (DRD2) small molecule agonists, cell-based qHTS assay (AID 1963594); further: nearly all actives have a fitted effect of over 35% in size; further: potency means the concentration at half of the fitted maximal effect
Sequence of D(2) dopamine receptor (Homo sapiens) (P14416 whole entry, looked up): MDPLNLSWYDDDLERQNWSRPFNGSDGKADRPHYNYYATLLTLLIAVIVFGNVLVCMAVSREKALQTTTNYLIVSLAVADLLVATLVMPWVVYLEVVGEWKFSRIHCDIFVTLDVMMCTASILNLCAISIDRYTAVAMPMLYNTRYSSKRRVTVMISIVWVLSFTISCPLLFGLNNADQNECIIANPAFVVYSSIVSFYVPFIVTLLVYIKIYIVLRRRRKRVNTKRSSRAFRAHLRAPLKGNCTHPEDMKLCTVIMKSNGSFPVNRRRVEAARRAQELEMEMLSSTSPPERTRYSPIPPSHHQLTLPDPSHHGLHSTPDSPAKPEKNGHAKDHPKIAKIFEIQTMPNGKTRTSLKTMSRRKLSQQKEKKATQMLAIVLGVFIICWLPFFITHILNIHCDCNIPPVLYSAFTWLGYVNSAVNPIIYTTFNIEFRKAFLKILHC
Procedure, shortened: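 HEK293 cells stably expressing human DRD2, pre-treated with PDE inhibitor Ro20-1724 (0.1 mM final) and compound 10 min at room temperature, then stimulated with NKH477 (200nM […]) for 30 min. cAMP read by HTRF (665/620 nm).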

[16] = biological target: D(2) dopamine receptor (Homo sapiens) (UniProt P14416); test: Dopamine D2 receptor (DRD2) small molecule antagonists, cell-based qHTS assay (AID 1963595; active means well fitted inhibition curve with a large enough effect in the signal ratio in the repeat runs, with a control signal flat; the % refers to the signal ratio)
Procedure, shortened: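 HEK293 cells stably expressing DRD2, preincubated with 0.1 mM Ro20-1724 and compounds 10 min, were stimulated with 200 nM NKH477 plus 12 nM quinpirole for 30 min at room temperature; cAMP measured by HTRF (665/620 nm).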

[17] = biological target: Muscarinic acetylcholine receptor M1 (Homo sapiens) (UniProt P11229); test: Cholinergic receptor muscarinic 1 (CHRM1) small molecule antagonists, cell-based qHTS assay (AID 1963588); further: nearly all actives have a fitted effect of over 40% in size
Sequence of Muscarinic acetylcholine receptor M1 (Homo sapiens) (P11229 whole entry, looked up): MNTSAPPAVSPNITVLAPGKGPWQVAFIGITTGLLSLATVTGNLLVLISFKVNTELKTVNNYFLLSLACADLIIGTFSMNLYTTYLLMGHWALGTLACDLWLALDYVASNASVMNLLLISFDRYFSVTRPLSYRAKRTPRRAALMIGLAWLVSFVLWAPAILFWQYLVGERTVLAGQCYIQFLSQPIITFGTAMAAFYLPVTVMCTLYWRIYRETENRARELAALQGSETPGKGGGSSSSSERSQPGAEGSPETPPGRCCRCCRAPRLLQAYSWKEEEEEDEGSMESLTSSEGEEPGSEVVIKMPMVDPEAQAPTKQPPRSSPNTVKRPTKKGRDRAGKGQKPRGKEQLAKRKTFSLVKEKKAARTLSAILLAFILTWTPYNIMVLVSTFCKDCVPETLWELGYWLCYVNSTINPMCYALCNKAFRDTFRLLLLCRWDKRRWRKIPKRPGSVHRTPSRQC
Procedure, shortened: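 Compounds were tested at 15 concentrations in three independent runs. Dye-loaded CHRM1-CHO cells were exposed 5 min at room temperature before stimulation by acetylcholine added at 50nM. Intracellular calcium was read kinetically on FDSS for 3 min.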

[18] = biological target: Muscarinic acetylcholine receptor M1 (Homo sapiens) (UniProt P11229); test: Cholinergic receptor muscarinic 1 (CHRM1) small molecule agonists, cell-based qHTS assay (AID 1963589); further: nearly all actives have a fitted effect of over 35% in size
Procedure, shortened: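 Fluorescent calcium dye reports M1 activation in stably transfected CHO cells. Compounds, 15 concentrations, added after 1 h dye loading at 37 C; kinetic reading at 1 sec intervals.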
On the % scale 0 is the no-effect control and ±100 the full control effect.

CC1=NS(=O)(=O)c2cc(Cl)ccc2N1
inactive: Potency [1] | Potency [2] | Potency [3] | outcome [4] | outcome [5] | Potency [6] | Potency [7] | Potency [8] | Potency [9] | Potency [10] | Potency [11] | Potency [12] | Potency [13] | Potency [14] | Potency [15] | Potency [16]

CCOC(=O)C1=C(C)NC(C)=C(C(=O)OC)C1c1cccc(Cl)c1Cl (stereo unspecified)
inactive: Potency [1] | Potency [2] | Potency [3] | outcome [4] | outcome [5] | Potency [6] | Potency [7] | Potency [8] | Potency [9] | Potency [10] | Potency [11] | Potency [12] | Potency [13] | Potency [14] | Potency [15] | Potency [16]

CCOC(=O)C1=C(C)NC(C)=C(C(=O)OC)C1c1cccc([N+](=O)[O-])c1 (stereo unspecified)
inactive: Potency [1] | Potency [2] | Potency [3] | outcome [4] | outcome [5] | Potency [6] | Potency [7] | Potency [8] | Potency [9] | Potency [10] | Potency [11] | Potency [12] | Potency [13] | Potency [14] | Potency [15] | Potency [16]

C[N+]1(C)[C@@H]2CC(OC(=O)[C@H](CO)c3ccccc3)C[C@H]1[C@@H]1O[C@@H]12 (stereo partly specified)
inactive: Potency [1] | Potency [2] | Potency [3] | outcome [4] | outcome [5] | Potency [6] | Potency [7] | Potency [8] | Potency [9] | Potency [10] | Potency [11] | Potency [12] | Potency [13] | Potency [14] | Potency [15] | Potency [16]

Nc1ccc(S(=O)(=O)NC(=O)c2ccccc2)cc1
inactive: Potency [1] | Potency [2] | Potency [3] | outcome [4] | outcome [5] | Potency [6] | Potency [7] | Potency [8] | Potency [9] | Potency [10] | Potency [11] | Potency [12] | Potency [13] | Potency [15] | Potency [16]

Cc1cn[nH]c1
inactive: Potency [1] | Potency [2] | Potency [3] | outcome [4] | outcome [5] | Potency [6] | Potency [7] | Potency [8] | Potency [9] | Potency [10] | Potency [11] | Potency [12] | Potency [13] | Potency [14] | Potency [16]

CCCCCCCCCC(=O)N(C)C
inactive: Potency [1] | Potency [3] | outcome [4] | outcome [5] | Potency [6] | Potency [7] | Potency [8] | Potency [9] | Potency [10] | Potency [11] | Potency [17] | Potency [18] | Potency [13] | Potency [14] | Potency [15] | Potency [16]
active: Potency [2] 43.9 µM

CCN1CC(CCN2CCOCC2)C(c2ccccc2)(c2ccccc2)C1=O (stereo unspecified)
inactive: Potency [1] | Potency [2] | Potency [3] | outcome [4] | outcome [5] | Potency [6] | Potency [7] | Potency [8] | Potency [9] | Potency [10] | Potency [11] | Potency [12] | Potency [13] | Potency [14] | Potency [15] | Potency [16]

CCOc1cc(N)c(Cl)cc1C(=O)NCC1CN(Cc2ccc(F)cc2)CCO1 (stereo unspecified)
inactive: Potency [1] | Potency [2] | Potency [3] | outcome [4] | outcome [5] | Potency [6] | Potency [7] | Potency [8] | Potency [9] | Potency [10] | Potency [11] | Potency [12] | Potency [13] | Potency [14] | Potency [15] | Potency [16]

O=NN(CCCl)C(=O)NC1CCCCC1
inactive: Potency [1] | Potency [2] | Potency [3] | outcome [4] | outcome [5] | Potency [6] | Potency [7] | Potency [8] | Potency [9] | Potency [10] | Potency [11] | Potency [12] | Potency [13] | Potency [14]

c1ccc([C@H]2CN3CCSC3=N2)cc1
inactive: Potency [1] | Potency [2] | Potency [3] | outcome [4] | outcome [5] | Potency [6] | Potency [7] | Potency [8] | Potency [9] | Potency [10] | Potency [11] | Potency [12] | Potency [13] | Potency [14] | Potency [15]

Nc1ccc(C(=O)O)c(O)c1
inactive: Potency [1] | Potency [2] | Potency [3] | outcome [4] | outcome [5] | Potency [6] | Potency [7] | Potency [8] | Potency [9] | Potency [10] | Potency [11] | Potency [12] | Potency [13] | Potency [14] | Potency [15]

Oc1c(I)cc(I)c2cccnc12
inactive: Potency [1] | Potency [2] | Potency [3] | outcome [4] | outcome [5] | Potency [6] | Potency [7] | Potency [8] | Potency [9] | Potency [10] | Potency [11] | Potency [12] | Potency [13] | Potency [14] | Potency [15] | Potency [16]

Nc1nc2c(ncn2COC(CO)CO)c(=O)[nH]1
inactive: Potency [1] | Potency [2] | Potency [3] | outcome [4] | outcome [5] | Potency [6] | Potency [7] | Potency [8] | Potency [9] | Potency [10] | Potency [11] | Potency [12] | Potency [13] | Potency [14] | Potency [16]
active: Potency [15] 1.14 µM

NCCCNCCSP(=O)(O)O
inactive: activity change, negative = cytotoxicity [1] -4.44% [at 8.39 µM] | activity, positive = activation [2] -4.57% [at 8.39 µM] | activity change [3] -1.6% [at 5.22 µM, hits give high values] | activation [4] -1.03% [at 6.97 µM] | activation [5] -0.178% [at 5.23 µM] | activation [6] 9.01% [at 5.99 µM] | activation [7] 0.418% [at 5.99 µM] | activity change, negative = cytotoxicity [8] -1.63% [at 5.99 µM] | activity change, negative = cytotoxicity [9] 7.5% [at 5.99 µM] | activity change, negative = cytotoxicity [10] 5.99% [at 5.99 µM] | activation [11] 1.38% [at 5.99 µM] | activation [12] 0.961% [at 8.39 µM] | activity change, negative = inhibition [13] 10.3% [at 8.39 µM] | activity change, negative = inhibition [14] -7.99% [at 8.39 µM] | activation [15] -13.4% [at 8.39 µM] | activity change, negative = inhibition [16] 5.25% [at 8.38 µM]

C[C@H](N)[C@H](O)c1cccc(O)c1
inactive: Potency [1] | Potency [2] | Potency [3] | outcome [4] | outcome [5] | Potency [6] | Potency [7] | Potency [8] | Potency [9] | Potency [10] | Potency [11] | Potency [17] | Potency [12] | Potency [14] | Potency [15] | Potency [16]
